# Test results from PubChem BioAssay AID720697 (Broad Institute, 2013).
# Potency and affinity values are given separately. Inconclusive results are not listed. Activity calls are given as the source filed them.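 How the source made its calls: active means signal loss with fitted half-maximal concentration at or below twice the top valid tested dose in every test run; inconclusive means runs disagree, flat 30 to 70% signal loss, or poor fit; inactive means all runs flat, opposite direction, or potency beyond limit.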
# Experiment: HEK293T cytotoxicity, dose response, cytotoxicity control for miR-122 modulator project, cell-based, inhibitor set, cherry-pick, set 2 (AID 720697);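 further: 0% = median of neutral control wells and -100% = MG132 positive control wells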
# Settings: HEK293T viability, CellTiter-Glo luminescence, 48 h; series mostly up to 26 µM; activity change, negative = cytotoxicity: at the top concentration
row,Structure (SMILES),"activity change, negative = cytotoxicity"
1,COC(=O)C[C@H]1CC[C@H]2[C@H](COc3ccc(NC(=O)c4cccc(F)c4)cc3C(=O)N2C)O1,18.2% (inactive)
2,CCCNC(=O)Nc1ccc2c(c1)C(=O)N(C)[C@H]1CC[C@@H](CC(=O)NCC3CCCCC3)O[C@@H]1CO2,59.2% (inactive)
3,CCC(=O)N1C[C@H]2[C@@H](c3ccccc31)[C@H](CO)N2Cc1cc(F)ccc1F,39.1% (inactive)
4,COCC(=O)Nc1ccc2c(c1)C(=O)N(C)[C@@H]1CC[C@H](CC(=O)NC3CCCC3)O[C@H]1CO2,62.5% (inactive)
5,Cc1ccc(-c2nnn(CC(=O)N(CC(=O)NCC3CCCO3)c3ccccc3)n2)o1 (centres undefined),27.2% (inactive)
6,CN1C(=O)c2cc(NC(=O)Nc3ccccc3Cl)ccc2OC[C@H]2O[C@H](CC(=O)O)CC[C@H]21,68.5% (inactive)
7,Nc1ccc(Oc2ccc(Br)cc2)cc1,92.3% (inactive)
8,CNC(=O)C[C@H]1CC[C@H]2[C@@H](COc3ccc(NC(=O)C(C)C)cc3C(=O)N2C)O1,58.9% (inactive)
9,COc1cccc(CNC(=O)C[C@@H]2CC[C@@H]3[C@H](COc4ccc(NC(C)=O)cc4C(=O)N3C)O2)c1,74.7% (inactive)
10,COc1cccc(-c2ccc3c(c2)O[C@H](CN(C)C(=O)C2CCOCC2)[C@H](C)CN([C@@H](C)CO)S3(=O)=O)c1,53% (inactive)
11,COc1cc(NC(=O)c2c(F)c(F)c(F)c(F)c2F)c(OC)cc1Cl,-41.5% (inactive)
12,CNC(=O)C[C@H]1CC[C@H]2[C@@H](COc3ccc(NC(=O)c4cccc(OC)c4)cc3C(=O)N2C)O1,85.8% (inactive)
13,COC(=O)C[C@H]1CC[C@@H]2[C@@H](COc3ccc(NC(=O)c4ccc(F)c(F)c4)cc3C(=O)N2C)O1,82% (inactive)
14,C[C@@H]1CN([C@@H](C)CO)S(=O)(=O)c2ccc(C#CC3(O)CCCC3)cc2O[C@@H]1CN(C)C(=O)c1cccnc1,68.5% (inactive)
15,C[C@H](CO)N1C[C@H](C)[C@H](CN(C)C(=O)NC2CCCCC2)Oc2ncc(-c3cccc(C(F)(F)F)c3)cc2C1=O,124% [at 23.5 µM] (inactive)
16,CC(C)Oc1ccc(C(CCN)C2CCCCC2)cc1 (centres undefined),-62.4% (inactive)
17,CC(=O)Nc1ccc2c(c1)C(=O)N(C)[C@@H]1CC[C@@H](CC(=O)NCc3ccc(Cl)cc3)O[C@H]1CO2,102% [at 23.5 µM] (inactive)
18,COc1ccccc1CNc1nc(Nc2ccccc2Cl)c2sccc2n1,42% (inactive)
19,CCNC(=O)C[C@@H]1CC[C@H]2[C@H](COc3ccc(NC(=O)c4ccccc4)cc3C(=O)N2C)O1,92.7% (inactive)
20,CCCNC(=O)Nc1ccc2c(c1)C(=O)N(C)[C@H]1CC[C@H](CC(=O)NC3CCC3)O[C@H]1CO2,130% (inactive)

row,Structure (SMILES),"activity change, negative = cytotoxicity"
1,CCNC(=O)C[C@@H]1CC[C@H]2[C@@H](COc3ccc(NC(=O)c4ccc(C(F)(F)F)cc4)cc3C(=O)N2C)O1,65.7% [at 23.5 µM] (inactive)
2,CCCNC(=O)N1C[C@@H]2[C@H](c3ccccc31)[C@@H](CO)N2C(=O)C1CCOCC1,34.3% (inactive)
3,O=C(c1cccnc1)N1C[C@H]2[C@@H](c3ccccc31)[C@H](CO)N2C(=O)Nc1ccccc1Cl,136% [at 23.5 µM] (inactive)
4,COc1cccc(NC(=O)Nc2ccc3c(c2)C(=O)N(C)[C@@H]2CC[C@H](CC(=O)O)O[C@H]2CO3)c1,90.2% (inactive)
5,COC(=O)C[C@@H]1CC[C@H]2[C@@H](COc3ccc(NC(=O)c4ccc(F)c(F)c4)cc3C(=O)N2C)O1,77.2% (inactive)
6,CC(C)Oc1ccc(CNCCC2(C(C)C)CCOC(C)(C)C2)cc1 (centres undefined),76.1% (inactive)
7,CN1C(=O)c2cc(NS(=O)(=O)c3cccc(F)c3)ccc2OC[C@H]2O[C@@H](CC(=O)NCCN3CCCCC3)CC[C@H]21,133% [at 23.5 µM] (inactive)
8,Cc1ccc(S(=O)(=O)Nc2ccc3c(c2)C(=O)N(C)[C@@H]2CC[C@@H](CC(=O)NCCc4ccncc4)O[C@@H]2CO3)cc1,45.1% (inactive)
9,COc1cccc(NC(=O)C[C@@H]2CC[C@@H]3[C@@H](COc4ccc(NS(=O)(=O)c5cccc(F)c5)cc4C(=O)N3C)O2)c1,85.1% [at 23.5 µM] (inactive)
10,CN1[C@@H](CO)[C@@H]2c3ccccc3N(C(=O)Nc3cc(F)ccc3F)C[C@@H]21,61% (inactive)
11,CC(=O)c1ccc(Nc2nc3ccc(C)cc3n3cnnc23)cc1,52.6% (inactive)
12,COc1ccc(NC(=O)Cn2nnc(C(=O)NCc3ccccc3OC)c2N)cc1Cl,45.7% (inactive)
13,COC(=O)c1nn(-c2ccccc2)c(Sc2ccc(Cl)cc2)c1/C=N/O,48.2% (inactive)
14,COc1cccc(-c2nn(-c3ccccc3)cc2CO)c1,-8.74% (inactive)
15,CCC(=O)N1[C@@H](CO)[C@@H](c2ccccc2)[C@@H]1CN(C(C)C)S(C)(=O)=O,141% (inactive)
16,COc1ccc(NC(=O)N(C)C[C@@H]2Oc3cc(C#CCC(C)C)ccc3S(=O)(=O)N([C@@H](C)CO)C[C@@H]2C)cc1,-65.6% (inactive)
17,COc1cc(-c2nnc(-c3ccco3)o2)ccc1OCc1ccccc1,-3.44% (inactive)
18,CN1C(=O)c2cc(NC(=O)Cc3ccccc3)ccc2OC[C@H]2O[C@@H](CC(=O)NCc3ccc(Cl)cc3)CC[C@@H]21,135% (inactive)
19,CNC(=O)C[C@H]1CC[C@@H]2[C@H](COc3ccc(NC(=O)Nc4ccccc4OC)cc3C(=O)N2C)O1,52.7% (inactive)
